The panel holds about 83,000 compounds, 20% with a hit somewhere; the sample as a whole holds those more often.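 Method: cells in 96-well plates; compound added at one concentration; 48 h incubation; percent growth measured; values under 10 scored active.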 The source made the active and inactive calls.
How the values were obtained:
Assay in all cases: NCI-60 one-dose screen, 48 h (100 = growth as untreated, 0 = no growth, -100 = all killed)
Details in all cases: 10 µM unless noted
[1] = test system: SR leukemia
[2] = test system: RPMI-8226 leukemia
[3] = test system: OVCAR-8 ovarian
[4] = test system: OVCAR-5 ovarian
[5] = test system: OVCAR-4 ovarian
[6] = test system: SK-OV-3 ovarian
[7] = test system: IGROV1 ovarian
[8] = test system: OVCAR-3 ovarian
[9] = test system: HS 578T breast
[10] = test system: NCI/ADR-RES ovarian
[11] = test system: T-47D breast
[12] = test system: BT-549 breast
[13] = test system: MDA-MB-435 melanoma
[14] = test system: SW-620 colon
[15] = test system: MCF7 breast
[16] = test system: HCT-116 colon
[17] = test system: HCC-2998 colon
[18] = test system: KM12 colon
[19] = test system: MDA-MB-468 breast

Measured: growth

CCOc1ccccc1[C@H]1C(C(=O)c2ccc(Cl)cc2)C2(N[C@@H]1c1ccccc1)C(=O)Nc1ccccc12 (stereo not given in full)
inactive: [2] 10.9% | [3] 28% | [4] 14.5% | [5] 17.7% | [6] 26% | [7] 17.9% | [8] 25.5% | [11] 10% | [14] 21% | [18] 12.4%
active: [1] -38% | [9] 6.17% | [10] -40.6% | [12] -35% | [13] -28.3% | [15] -9.52% | [16] 3.88% | [17] 6.07% | [19] -31.1%

COc1cc(C=O)ccc1OC(=O)c1cc(-c2ccc(C)cc2)n(-c2ccc(S(C)(=O)=O)cc2)n1
inactive: [1] 121% | [2] 94.7% | [3] 105% | [4] 109% | [5] 105% | [6] 107% | [7] 111% | [8] 119% | [9] 116% | [10] 107% | [11] 105% | [12] 126% | [13] 104% | [14] 124% | [15] 88.4% | [16] 98.7% | [17] 118% | [18] 104% | [19] 124%

S=C(Nc1ccc(OCc2nc3ccc(Cl)cc3[nH]2)cc1)NC1CCCCC1
active: [1] -27.3% | [2] -13.1% | [3] -10% | [4] -12.8% | [7] 7.22% | [8] -3.28% | [10] -14.8% | [13] -10.4% | [14] -7.01% | [15] 0.799% | [16] -31.6% | [17] -69.5% | [18] -12.5% | [19] -30.8%
inactive: [5] 10.6% | [6] 29.2% | [9] 14.8% | [11] 17.3% | [12] 13.5%

COc1ccc(C2=Nc3c(N)nc(N)nc3NC(c3ccc(Oc4nc(Nc5ccc(F)cc5)nc(N(C)C)n4)c(OC)c3)C2)cc1 (stereo not given)
inactive: [2] 36.2% | [3] 81.7% | [4] 108% | [5] 48.4% | [6] 93.2% | [7] 63.5% | [8] 82.5% | [9] 37.6% | [10] 62.7% | [11] 70.3% | [12] 66.2% | [13] 81.9% | [14] 76.6% | [15] 38.8% | [16] 44.2% | [17] 80.1% | [18] 74.9%
active: [1] -29.4% | [19] 8.9%

COc1cc(/C=N/NC(=O)c2ccc(OCc3nc4ccc(C)cc4[nH]3)cc2)cc(OC)c1OC
inactive: [4] 88% | [5] 71.9% | [6] 106% | [7] 50.5% | [8] 29.5% | [9] 63.1% | [10] 91.6% | [11] 35.1% | [12] 45.4% | [13] 49.1% | [14] 40.7% | [15] 38.2% | [16] 21.2% | [17] 65.5% | [18] 57% | [19] 41.5%
active: [1] 0.64% | [2] 7.31% | [3] -30.8%

Cc1ccc2nc(COc3ccc(C(=O)NNC(=O)Nc4ccc(Cl)c(C(F)(F)F)c4)cc3)[nH]c2c1
inactive: [1] 16.8% | [2] 59.5% | [3] 10.7% | [4] 66.9% | [5] 74% | [6] 70.9% | [7] 52.2% | [8] 28.9% | [9] 39.7% | [10] 95.8% | [14] 43.4% | [15] 53.4% | [17] 70.1% | [18] 24.9%
active: [11] -24.8% | [12] -2.01% | [13] 8.76% | [16] 4.51% | [19] -56.9%

O=C(c1ccc(O)cc1)C1[C@H](c2ccc(Cl)cc2)[C@@H](c2ccccc2)NC12C(=O)Nc1ccc(Br)cc12 (stereo not given in full)
inactive: [6] 22%
active: [1] -52.7% | [2] 3.14% | [3] 5.82% | [4] -19.4% | [5] -8.82% | [7] -40.4% | [8] 2.42% | [9] -5.94% | [10] -37.2% | [11] 2.46% | [12] -76.6% | [13] -41.1% | [14] -58.1% | [15] -22.1% | [16] -75% | [17] -88.6% | [18] -25.4% | [19] -61.1%

COc1ccc(-c2nc3ccc(-c4nnc(SCC(=O)Nc5ccc(/C(C)=N\O)cc5)o4)cc3[nH]2)cc1
inactive: [1] 47.9% | [2] 36.5% | [3] 55.4% | [4] 113% | [5] 83.3% | [6] 80.1% | [7] 69.6% | [8] 63.3% | [10] 108% | [11] 53.1% | [13] 14.5% | [14] 96.2% | [15] 37% | [16] 70.5% | [17] 126% | [18] 37.6% | [19] 100%
active: [9] 6.55% | [12] -62.3%

C=CCSc1nnc(-c2ccc(-c3nc4ccccc4[nH]3)cc2)o1
inactive: [1] 81% | [2] 34.9% | [3] 55.9% | [4] 105% | [5] 46.1% | [6] 96.1% | [7] 101% | [8] 91.5% | [9] 79% | [10] 61.1% | [12] 83.5% | [13] 79% | [14] 101% | [15] 72.6% | [16] 74.9% | [17] 97.9% | [18] 82% | [19] 69.3%
active: [11] 4.02%

CNc1nc2ccccc2n2c(-c3ccc(O)c(O)c3)cnc12
active: [1] 6.32% | [2] 9.2% | [7] 7.31% | [8] -5.33% | [9] 1.79% | [10] 6.86% | [12] -22.3% | [13] -9.22% | [15] 4.34% | [16] 2.74% | [18] -0.402% | [19] 5.66%
inactive: [3] 11.9% | [4] 14.9% | [5] 34.7% | [6] 16.5% | [11] 42.2% | [14] 24.6% | [17] 19.9%

Cc1ccc(-c2cc(-c3ccccc3)[nH]c(=O)c2C#N)cc1
inactive: [1] 73.3% | [2] 76.7% | [3] 93.5% | [4] 109% | [5] 94.1% | [6] 107% | [7] 91.9% | [8] 98.4% | [9] 84.6% | [10] 82.3% | [11] 73.5% | [12] 88.5% | [13] 107% | [14] 97.8% | [15] 75.1% | [16] 94.3% | [17] 114% | [18] 91.2% | [19] 89.4%

COc1ccc(/C=C/C(=O)c2ccc(OC)c(S(N)(=O)=O)c2)c(C(F)(F)F)c1
inactive: [5] 18.6% | [6] 66.6% | [8] 15.8% | [9] 49.3% | [11] 29.3% | [13] 63.6%
active: [1] 0.801% | [2] 3.98% | [3] 6.69% | [4] 3.65% | [7] 1.64% | [10] -31.4% | [12] -78.9% | [14] 7.45% | [15] 8.35% | [16] -44.3% | [17] -95.4% | [18] 6.97% | [19] 7.25%

Cc1cc(C(NC(=O)CCCCCNc2cccc3c2C(=O)N(C2CCC(=O)CC2=O)C3=O)c2cccc(N(C)C)c2)c(O)c2ncccc12 (stereo not given)
active: [3] 2.18% | [6] -2.15% | [7] 1.63% | [11] 4.11% | [12] -8.92% | [19] -24.4%
inactive: [1] 25.3% | [2] 15.6% | [4] 38.1% | [5] 33.2% | [8] 16.3% | [9] 19.6% | [10] 50.6% | [13] 36.1% | [14] 23.7% | [15] 10.9% | [16] 13.8% | [17] 14.6% | [18] 15.3%

N#C/C(=C/c1ccc(Cl)cc1)c1nnc(NC(=O)c2ccc(-n3c(=O)[nH]c4ccccc4c3=O)cc2)s1
inactive: [1] 62.7% | [2] 70.4% | [3] 46% | [4] 83.9% | [5] 75.3% | [6] 85% | [7] 80.9% | [8] 84.6% | [9] 34.1% | [10] 81.5% | [11] 64.2% | [12] 40% | [13] 84.7% | [14] 73.8% | [15] 38% | [16] 46.4% | [17] 23.5% | [18] 23.6% | [19] 34.9%

COc1cc(/C=N/NC(=O)c2ccc(OCc3nc4ccc(Cl)cc4[nH]3)cc2)cc(OC)c1OC
inactive: [1] 33% | [3] 34.5% | [4] 76.3% | [5] 67.1% | [6] 97.7% | [7] 43.1% | [8] 55.7% | [9] 58.3% | [10] 80.6% | [12] 22.9% | [13] 37.7% | [14] 40.8% | [15] 18.3% | [16] 22.8% | [17] 61.2% | [18] 43.3% | [19] 43.4%
active: [2] 2.76% | [11] 7.17%

Reference: PubChem BioAssay (NCI)
